Data on 34 compounds can be found in ChEMBL document CHEMBL2218924, “A broad activity screen in support of a chemogenomic map for kinase signalling research and drug discovery” (Biochem J, 2013).

The structures appear in SMILES notation.

The target in the first assay is T1, Serine/threonine-protein kinase D2 (Homo sapiens) (UniProt Q9BZL6).
T1 sequence (whole entry): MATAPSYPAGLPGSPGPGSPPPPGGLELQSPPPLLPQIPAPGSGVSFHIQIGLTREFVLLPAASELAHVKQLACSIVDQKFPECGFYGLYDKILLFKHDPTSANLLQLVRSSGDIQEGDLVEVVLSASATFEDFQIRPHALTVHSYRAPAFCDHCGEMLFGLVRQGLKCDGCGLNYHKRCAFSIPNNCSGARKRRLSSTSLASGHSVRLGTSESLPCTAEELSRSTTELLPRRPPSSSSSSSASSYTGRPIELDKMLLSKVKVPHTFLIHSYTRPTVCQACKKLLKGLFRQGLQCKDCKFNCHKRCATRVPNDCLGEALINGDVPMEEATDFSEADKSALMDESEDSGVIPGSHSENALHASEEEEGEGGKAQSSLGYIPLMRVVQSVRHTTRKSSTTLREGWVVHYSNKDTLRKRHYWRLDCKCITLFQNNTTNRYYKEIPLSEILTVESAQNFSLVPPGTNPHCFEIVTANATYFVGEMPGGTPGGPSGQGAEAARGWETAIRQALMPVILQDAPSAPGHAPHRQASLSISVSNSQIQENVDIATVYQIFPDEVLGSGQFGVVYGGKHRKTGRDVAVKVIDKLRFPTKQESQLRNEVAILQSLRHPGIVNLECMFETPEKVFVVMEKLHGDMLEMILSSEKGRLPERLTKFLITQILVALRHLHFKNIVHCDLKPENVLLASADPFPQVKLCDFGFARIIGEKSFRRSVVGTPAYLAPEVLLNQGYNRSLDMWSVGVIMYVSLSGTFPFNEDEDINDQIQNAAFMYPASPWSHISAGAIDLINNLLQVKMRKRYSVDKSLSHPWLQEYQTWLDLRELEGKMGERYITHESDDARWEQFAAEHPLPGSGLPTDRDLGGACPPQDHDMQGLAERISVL
Particulars: at 1 µM.
On to `COc1ccc(CNc2nc(N(CCO)CCO)nc3c2ncn3C(C)C)cc1`, for which the residual activity was 101%.
For the compound `O=Nc1c(-c2c(O)[nH]c3ccccc23)[nH]c2ccccc12`, the residual activity amounted to 109%.
Same read-out and setting: for `O=c1c2ccccc2[nH]c(=S)n1CCN1CCC(=C(c2ccc(F)cc2)c2ccc(F)cc2)CC1` the value was 100%; for `c1ccc(-c2n[nH]cc2-c2ccnc3ccccc23)nc1`, 101%; for `Cn1nc2c3c(cccc31)C(=O)c1ccccc1-2`, 108%.
As for `CC#CC(=O)Nc1cc2c(Nc3ccc(F)c(Cl)c3)ncnc2cn1`, the residual activity stood at 105%.
Turning to `CNc1cc2c(Nc3cccc(Br)c3)ncnc2cn1`, the residual activity is 104%.
Still for that read-out and setting: for `NC(=O)c1ccc2[nH]c(-c3ccc(Oc4ccc(Cl)cc4)cc3)nc2c1` the value was 99%; for `CCN(CC)CCCCN1c2ccccc2Oc2ccc(Cl)cc21`, 97%; for `CN(C)c1ccc(/C=C2\C(=O)Nc3ccccc32)cc1`, 103%.
As to `COc1cc2ncnc(N3CCN(C(=O)Nc4ccc(Oc5ccccc5)cc4)CC3)c2cc1OC`, the residual activity came to 103%.
On to `Oc1c2ccccc2c2c3c(cccc13)N=N2`, for which the residual activity came out at 92%.
Still for that read-out and setting: to `CC(=O)c1ccc(N2CCOCC2)cc1O` belongs 93%; to `Oc1ccc(-c2nc(-c3ccc(F)cc3)c(-c3ccncc3)[nH]2)cc1`, 102%; to `Cc1ccc(NC2=CC(=O)c3sc(C)nc3C2=O)cc1`, 105%.
On the same count and under the same terms, for `Cn1cc(/C=C2\C(=O)Nc3ccc(S(N)(=O)=O)cc32)c2ccccc21` the value was 103%.
Same read-out and setting: for `CC(C)n1cnc2c(NCc3ccccc3)nc(NCCCO)nc21` the value was 103%; for `Ic1cccc(CSc2nnc(-c3ccncc3)o2)c1`, 97%.
`O=c1cc(-c2cccc3c2Sc2ccccc2S3)oc(N2CCOCC2)c1`: the residual activity was found to be 106%.
In the case of `Cc1nc2cc3nc(-c4cccs4)cnc3cc2n1C`, the residual activity was found to be 96%.
The same measure, in the same setting: to `O=C1c2ccccc2-[n+]2ccc3c([nH]c4ccccc43)c21` belongs 101%.
Still for that read-out and setting: for `COc1cccc(-c2cc(=O)c3ccccc3o2)c1N` the value was 110%; for `O=C1NC(=O)c2cc(Nc3ccc(F)cc3)c(Nc3ccc(F)cc3)cc21`, 101%.
Take `Cc1nc(-c2ccccc2)c(-c2ccncc2)o1`: the residual activity was 103%.
Turning to `Cn1cnc2cc3c(Nc4cccc(Br)c4)ncnc3cc21`, the residual activity worked out at 97%.
On the same count and under the same terms, to `CC[n+]1c(/C=C/N(C)c2ccccc2)n(-c2ccccc2)c2ccc(-c3nc4ccccc4s3)cc21` belongs 95%; to `N#C/C(=C(\N)Sc1ccc(N)cc1)c1ccccc1C(F)(F)F`, 109%.
Turning to `COc1ccc(C(=O)Nc2sc3c(c2C(N)=O)CCCC3)cc1OC`, the residual activity is 103%.
As for `CC(C)n1cnc2/c(=N/c3cccc(Cl)c3)nc(NCCO)[nH]c21`, the residual activity came to 96%.
Regarding `CO[C@H]1[C@@H](OC)C[C@H](C)[C@@H](OC)C2=CC(=O)C=C(NC(=O)/C(C)=C/C=C/[C@H](OC)[C@@H](OC(N)=O)/C(C)=C/[C@@H]1C)C2=O`, the residual activity was determined as 102%.
Turning to `O=C1NC(=O)/C(=C\c2ccc3nccnc3c2)S1`, the residual activity was determined as 108%.
Still for that read-out and setting: for `Cc1ccc(S(=O)(=O)/C=C/C#N)cc1` the value was 108%.
`O=C1NC(=O)/C(=C/c2ccc3c(c2)OC(F)(F)O3)S1`: the residual activity was determined as 107%.
As for `CCOc1cc2ncnc(Nc3cccc(Br)c3)c2cc1OCC`, the residual activity was determined as 104%.

Another assay concerns the target T1, Serine/threonine-protein kinase D2 (Homo sapiens). Particulars: at 10 µM.
Turning to `COc1ccc(CNc2nc(N(CCO)CCO)nc3c2ncn3C(C)C)cc1`, the residual activity stood at 93%.
On to `O=Nc1c(-c2c(O)[nH]c3ccccc23)[nH]c2ccccc12`, for which the residual activity was determined as 98%.
Take `c1ccc(-c2n[nH]cc2-c2ccnc3ccccc23)nc1`: the residual activity came out at 66%.
On to `Cn1nc2c3c(cccc31)C(=O)c1ccccc1-2`, for which the residual activity amounted to 92%.
As to `CC#CC(=O)Nc1cc2c(Nc3ccc(F)c(Cl)c3)ncnc2cn1`, the residual activity turned out to be 114%.
In the case of `CNc1cc2c(Nc3cccc(Br)c3)ncnc2cn1`, the residual activity worked out at 98%.
Consider `NC(=O)c1ccc2[nH]c(-c3ccc(Oc4ccc(Cl)cc4)cc3)nc2c1`, for which the residual activity stood at 84%.
For the compound `CCN(CC)CCCCN1c2ccccc2Oc2ccc(Cl)cc21`, the residual activity was 109%.
Regarding `CN(C)c1ccc(/C=C2\C(=O)Nc3ccccc32)cc1`, the residual activity amounted to 114%.
As for `COc1cc2ncnc(N3CCN(C(=O)Nc4ccc(Oc5ccccc5)cc4)CC3)c2cc1OC`, the residual activity turned out to be 99%.
Take `Oc1c2ccccc2c2c3c(cccc13)N=N2`: the residual activity came out at 36%.
In the case of `CC(=O)c1ccc(N2CCOCC2)cc1O`, the residual activity stood at 109%.
For `Oc1ccc(-c2nc(-c3ccc(F)cc3)c(-c3ccncc3)[nH]2)cc1`, the residual activity came out at 81%.
`Cc1ccc(NC2=CC(=O)c3sc(C)nc3C2=O)cc1`: the residual activity was 85%.
Take `Cn1cc(/C=C2\C(=O)Nc3ccc(S(N)(=O)=O)cc32)c2ccccc21`: the residual activity came out at 103%.
As to `CC(C)n1cnc2c(NCc3ccccc3)nc(NCCCO)nc21`, the residual activity was determined as 96%.
As for `Ic1cccc(CSc2nnc(-c3ccncc3)o2)c1`, the residual activity is 98%.
Turning to `O=c1cc(-c2cccc3c2Sc2ccccc2S3)oc(N2CCOCC2)c1`, the residual activity came to 103%.
For the compound `Cc1nc2cc3nc(-c4cccs4)cnc3cc2n1C`, the residual activity was determined as 105%.
As to `O=C1c2ccccc2-[n+]2ccc3c([nH]c4ccccc43)c21`, the residual activity was determined as 100%.
Still for that read-out and setting: to `COc1cccc(-c2cc(=O)c3ccccc3o2)c1N` belongs 97%; to `O=C1NC(=O)c2cc(Nc3ccc(F)cc3)c(Nc3ccc(F)cc3)cc21`, 89%; to `Cc1nc(-c2ccccc2)c(-c2ccncc2)o1`, 94%.
With `Cn1cnc2cc3c(Nc4cccc(Br)c4)ncnc3cc21`, the residual activity stood at 116%.
Consider `CC[n+]1c(/C=C/N(C)c2ccccc2)n(-c2ccccc2)c2ccc(-c3nc4ccccc4s3)cc21`, for which the residual activity was 114%.
On the same count and under the same terms, for `N#C/C(=C(\N)Sc1ccc(N)cc1)c1ccccc1C(F)(F)F` the value was 100%.
Turning to `COc1ccc(C(=O)Nc2sc3c(c2C(N)=O)CCCC3)cc1OC`, the residual activity worked out at 108%.
On the same count and under the same terms, for `CC(C)n1cnc2/c(=N/c3cccc(Cl)c3)nc(NCCO)[nH]c21` the value was 93%; for `CO[C@H]1[C@@H](OC)C[C@H](C)[C@@H](OC)C2=CC(=O)C=C(NC(=O)/C(C)=C/C=C/[C@H](OC)[C@@H](OC(N)=O)/C(C)=C/[C@@H]1C)C2=O`, 110%.
Consider `O=C1NC(=O)/C(=C\c2ccc3nccnc3c2)S1`, for which the residual activity was 96%.
Turning to `Cc1ccc(S(=O)(=O)/C=C/C#N)cc1`, the residual activity turned out to be 102%.
On the same count and under the same terms, to `O=C1NC(=O)/C(=C/c2ccc3c(c2)OC(F)(F)O3)S1` belongs 99%; to `CCOc1cc2ncnc(Nc3cccc(Br)c3)c2cc1OCC`, 113%.

In general, residual activity refers to the signal under treatment as a percentage of the control signal.
